# The list is not random: actives were taken first. Their share in the collection is about 4.5%.
# 697 NFkB inh = inhibitors of the PMA/ionomycin-induced NF-kB reporter in 697 B cells; 697 B-cell NF-kB luciferase reporter, 16 h; inhibition, % at 4 µM; 330,000 tested, 0.33% active; in the data active = inhibition above about 35%
# Gli-Sufu block = Gli-Sufu pathway antagonism; AID 588413; Sufu-KO-LIGHT fibroblasts, Gli luciferase reporter luminescence; inhibition, % at 5 µM; 340,000 tested, 0.74% active;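 active = inhibition above about 55%, limit read from the data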;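 also: 0% = DMSO-treated cells and 100% = wells with medium but no cells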
# Mdm2-MdmX inh = inhibitors of human Mdm2/MdmX interaction; inhibition, % at 8 µM; O15151+Q00987; SaOS-2 split-luciferase Mdm2/MdmX complementation, luminescence; 330,000 tested, 3% active;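 active = inhibition of at least 50% at 8 µM in the primary screen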
# Target sequence (O15151 whole entry, looked up): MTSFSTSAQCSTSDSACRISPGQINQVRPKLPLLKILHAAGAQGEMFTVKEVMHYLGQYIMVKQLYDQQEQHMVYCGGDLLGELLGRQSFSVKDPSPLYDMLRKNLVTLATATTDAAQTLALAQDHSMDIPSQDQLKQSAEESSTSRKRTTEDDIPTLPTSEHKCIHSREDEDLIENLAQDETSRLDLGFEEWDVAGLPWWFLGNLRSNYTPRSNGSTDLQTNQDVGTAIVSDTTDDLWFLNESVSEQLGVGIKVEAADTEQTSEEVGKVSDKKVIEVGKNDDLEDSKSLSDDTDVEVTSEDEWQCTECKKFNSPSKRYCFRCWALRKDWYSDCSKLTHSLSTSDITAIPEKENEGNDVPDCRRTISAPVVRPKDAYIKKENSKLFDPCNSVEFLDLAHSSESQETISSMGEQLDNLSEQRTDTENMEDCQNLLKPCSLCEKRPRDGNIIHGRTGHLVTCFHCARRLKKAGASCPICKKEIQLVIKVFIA
# Target sequence (Q00987 whole entry, looked up): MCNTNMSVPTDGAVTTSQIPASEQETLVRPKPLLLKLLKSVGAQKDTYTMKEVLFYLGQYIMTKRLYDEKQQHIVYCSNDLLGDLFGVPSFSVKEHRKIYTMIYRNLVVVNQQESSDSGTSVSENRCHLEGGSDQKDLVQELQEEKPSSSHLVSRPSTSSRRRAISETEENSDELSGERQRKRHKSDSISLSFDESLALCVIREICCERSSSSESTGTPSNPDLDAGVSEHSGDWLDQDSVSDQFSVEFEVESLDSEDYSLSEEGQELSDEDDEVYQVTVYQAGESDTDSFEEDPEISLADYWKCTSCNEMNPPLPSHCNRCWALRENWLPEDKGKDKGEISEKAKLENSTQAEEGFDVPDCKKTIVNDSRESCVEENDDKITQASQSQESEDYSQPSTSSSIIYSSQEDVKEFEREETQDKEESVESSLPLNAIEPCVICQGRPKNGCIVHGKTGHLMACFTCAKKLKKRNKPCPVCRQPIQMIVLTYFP
# CSC inhib = cancer stem cell inhibition. cancer stem cell-like cells viability, luminescence. AID 2717. 300,000 tested, 1.1% active. inhibition, % at 7.5 µM; in the data active = inhibition above about 75%; tested in HMLE shEcad cells
# Jurkat NFkB inh = lowers PMA/ionomycin-induced NF-kB signal in Jurkat cells; PMA/ionomycin-induced NF-kB luciferase reporter, luminescence; inhibition, % at 4 µM; 330,000 tested, 0.53% active; in the data active = inhibition above about 50%
# Beta cell apopt = blocks beta cell apoptosis | protection from apoptosis, % (no concentration beside the values) | INS-1E cytokine-induced death, ATP luminescence, 48 h; percent of positive-control rescue, neutral wells zero | 300,000 tested, 0.8% active;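 active = Every replicate reaches about 75%, or at least half do and their mean reaches it too, limit read from the data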;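 also: 0% = cytokine-treated negative control wells and 100% = positive control rescue; higher means more ATP so stronger rescue from cytokine killing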
# Numbers without * were called inactive; nt = not tested or not shown.
SMILES,697 NFkB inh,Gli-Sufu block,Mdm2-MdmX inh,CSC inhib,Jurkat NFkB inh,Beta cell apopt
Cc1ccc(NC2=CC(=O)C(=O)c3ccccc32)c(C)c1,0.6,-7.8,43.5,nt,1.1,101.5*
CCCCCCc1cc2cc(S(=O)(=O)c3ccc(C)cc3)c(=O)oc2cc1O,5.1,5.5,32.3,89.1*,1.2,0.2
Cc1cc(C)n(Cc2ccc(NC(=O)c3ccc(COc4ccccc4Br)cc3)cc2)n1,-47.1,1.7,36.2,125.3*,18.6,78.3*
Cc1nn2c(N3CCN(C)CC3)c3c(nc2c1-c1ccccc1)CCCC3,-8.7,0.4,37.4,25.5,4.1,1.4
OC[C@@H]1[C@@H](c2ccc(F)cc2)C(c2cccc(Cl)c2)=NN1c1ccccc1,-32.9,2.5,27.7,nt,nt,nt
COc1ccc(C(=O)NNC(=O)CSc2nnc3ccccn23)cc1OC,16.4,10.5,13.2,-17.5,-1.5,-6.0
C[C@@H]1CC[C@]2(C(=O)O)CC[C@]3(C)C(=CCC4[C@]56CC[C@@](O)(OC5)C(C)(C)C6CC[C@]43C)C2[C@H]1C (some centres undefined),-5.0,-5.5,29.3,96.1*,1.4,2.8
CN(CC(=O)Nc1ccc(Cl)cc1)C(=O)CCC1CCCC1,5.5,-7.9,10.7,0.1,-6.9,-3.8
COc1ccccc1N(Cc1ccccc1)S(=O)(=O)c1cccc(C(=O)Nc2ccc(C(C)=O)cc2)c1,-58.6,-24.1,11.1,nt,-25.9,0.4
O=C(COc1ccccc1/C=C1\SC(=S)NC1=O)Nc1ccc(F)cc1,-4.0,21.5,19.5,65.5,-8.4,21.9
COc1cccc(/C=N/Nc2nccnc2Cl)c1O,-108.3,68.2*,47.8,nt,-34.1,nt
COc1ccccc1CNC(=O)CCNC(=O)c1ccco1,-0.6,-2.8,-5.0,nt,13.7,nt
CC1=C(C#N)C(C(F)(F)F)(C(F)(F)F)N=C(c2ccco2)N1,-1.5,10.4,17.9,-12.6,-16.3,101.2*
CC(C)N1CCc2c(sc(NC(=O)c3ccc4ccccc4c3)c2C(N)=O)C1,-48.2,20.5,40.5,78.6*,-17.0,24.8
CCN1CCc2nc3ccccc3c(C(=O)Nc3ccc(NC(C)=O)cc3)c2C1,8.3,-3.5,3.1,4.7,5.7,-0.5
O=C(NCCc1ccccc1)[C@@H]1CC=C[C@@H]2CCN(Cc3ccc(Cl)c(Cl)c3)C(=O)[C@@H]21,13.8,-5.2,45.6,20.6,14.9,99.4*
CCN(C(=O)c1cc2c(=O)[nH]c3ccc(C)cc3c2s1)c1ccc(F)cc1,-16.6,10.9,47.9,nt,-10.6,7.3
NC(=O)c1ccccc1NC(=O)c1ccccc1Cl,5.3,-5.8,15.2,-2.7,-17.9,-1.7
Cc1ccc(S(=O)(=O)NC(=O)c2ccc(-c3ccc(-c4ccccc4)cc3)o2)c(C)c1,-10.1,nt,10.6,81.7*,-12.8,1.1
CC1=Nn2c(nnc2-c2n[nH]c3c2CCC3)SC1,23.0,-4.1,16.2,-2.4,-14.6,-3.5
CCOc1ccc(N(C)c2ccc(/C=C3/SC(=S)NC3=O)cc2)cc1,3.6,-14.5,24.0,97.3*,4.3,1.0
Oc1c(Cl)cc(CN2CCCCC2)c2cccnc12,8.0,nt,45.6,87.0*,29.9,111.2*
O=C(Nc1ccc([N+](=O)[O-])cc1)C1CC1(c1ccccc1)c1ccccc1 (centres undefined),16.5,15.4,45.9,21.4,10.6,-6.4
COc1ccccc1C(=O)NC(=O)CSc1nncn1C(C)C,15.7,-4.4,-12.9,nt,8.7,-0.9
O=C(CCc1ccc(Oc2cc([N+](=O)[O-])cc([N+](=O)[O-])c2)cc1)N1CCCCCC1,11.2,12.8,-6.1,95.8*,8.2,10.1
SMILES,697 NFkB inh,Gli-Sufu block,Mdm2-MdmX inh,CSC inhib,Jurkat NFkB inh,Beta cell apopt
CNC(=S)N1CCN(c2nc3ccccc3s2)CC1,-29.1,-44.9,-7.7,-4.5,-51.8,2.3
CCN(CC(=O)Nc1c(F)cccc1F)C(=O)c1cccc(S(=O)(=O)NCc2ccccc2)c1,6.9,13.4,25.8,-12.7,4.3,-0.9
COc1cccc(/C=N/Nc2nc3ccccc3n3cnnc23)c1O,-16.3,9.8,33.8,57.3,17.8,119.2*
CCCCCCSc1nsc(NC(=O)CC(C)C)n1,-31.6,-20.7,-65.1,91.0*,-16.6,-5.8
COc1cc(/C=C2/SC(=O)NC2=O)ccc1OCc1ccccc1,-66.1,2.4,5.8,26.3,-4.9,14.4
O=C(NCCCN1CCOCC1)c1ccc(Sc2ccc(Br)cc2)c([N+](=O)[O-])c1,-21.4,0.4,-13.0,76.2*,-10.3,8.1
COc1ccc(OC)c(CN2CCN(C(=O)c3cc(S(=O)(=O)N4CCOCC4)ccc3C)CC2)c1,nt,1.9,nt,nt,nt,nt
Cc1cccc(C)c1N=Nc1c(C)cc(O)cc1C,-14.6,-12.4,33.8,99.4*,-15.0,6.9
C=CCn1c2ccccc2c(=O)c2cc(C#Cc3ccccn3)ccc21,-87.3,-16.6,-27.7,75.5*,-95.1,8.3
O=C(COC(=O)CC1CC2CCC1C2)Nc1cccc(S(=O)(=O)NC2=NCCCCC2)c1 (centres undefined),12.5,-5.4,3.0,3.6,1.5,-0.8
Cn1c(=N)n(CC(=O)O)c2ccccc21,1.4,-2.1,11.1,-10.0,13.3,nt
Oc1ccc(/C=N/Nc2ncc(Br)cn2)c(O)c1,-100.9,-45.9,-7.3,90.8*,-35.5,86.9*
CCOC(=O)c1cc(S(=O)(=O)N2CCN(C3CCCCC3)CC2)cn1C,2.4,15.9,33.4,-10.3,20.9,-4.9
CC(C(=O)OCC(=O)N1CCN(c2ccccc2)CC1)N1C(=O)c2ccccc2C1=O (centres undefined),12.4,-14.2,8.7,nt,-8.4,-1.5
Cn1c(CNC(=O)CNC(=O)Cc2ccc(F)cc2)cc(=O)n(C)c1=O,3.1,25.7,-2.5,-19.8,9.4,0.8
CC(C)(C)c1cc(NCCCn2ccnc2)n2ncc(-c3ccccc3)c2n1,-172.9,-75.5,16.5,59.5,-95.2,113.5*
Cc1ccc(Cl)cc1NC(=O)COC(=O)CC1CCCCC1,2.4,-4.5,6.3,nt,1.3,-2.5
Cc1ccc(C(C)C)c(OCc2ccc(C(=O)N/N=C/c3cccc(O)c3O)cc2)c1,nt,92.8*,nt,111.4*,nt,90.5*
CC(=O)Nc1ccc(S(=O)(=O)NC2=C(N3CCN(C)CC3)C(=O)c3ccccc3C2=O)cc1,-11.0,-8.9,27.5,7.4,29.3,99.3*

# Source: PubChem
